Measurements reported in PubChem BioAssay.
“And” between values parts separate entries of the source, which are not always exact repeats. Equal values may be shown once. The source made the active and inactive calls. Rule as the data show it, unless noted: active = parasite load remaining mostly below about 12% (no sharp cut-off); inactive = mostly above about 10%.

What was measured:
[1] = yeast 75Q aggregation reduction – 75Q-TubU reporter (AID 1593); conditions: Yeast 75Q polyglutamine aggregation reporter
[2] = blockers of cytochrome c efflux from mitochondria – biochemical, purified mitochondria (AID 1603); conditions: stronger effect = lower value;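 also: mouse liver mitochondria challenged with calcium chloride; signal normalized to the plate average as 100%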
[3] = polyglutamine aggregate formation blockers (AID 1604); conditions: polyglutamine-induced protein aggregation inhibition assay; stronger effect = higher value; tested at 2.5 µM
[4] = P. berghei load reduction in hepatocytes – cell-based, HepG2, luciferase luminescence, HepG2 viability, primary screen (AID 624349);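 also: 100% = mean of DMSO negative control wells on the same plate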; conditions: P. berghei liver stage in HepG2, luciferase luminescence, concentration not given here; parasite load remaining: stronger effect = lower value; viability: measured here: HepG2 viability without parasites
[5] = Wnt pathway potentiators raising nuclear beta-catenin – imaging, WNT3A-conditioned medium, mouse C2C12, NPC library, primary screen (AID 1117326; in the data active = nuclear beta-catenin stimulation mostly above about 4.2%, no sharp cut-off; inactive = mostly below about 10%); conditions: stronger effect = higher value
[6] = stimulators of insulin release from INS-1E, primary screen, cell-based, 5 mM glucose, NPC library (AID 1117329;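 active = compound raises insulin release from rat beta cells at 5 mM glucose, no numeric limit stated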); conditions: rat INS-1E insulin secretion, at 10 µM, stronger effect = higher value
[7] = growth inhibition of GSK3B-pretreated HCT116 cells – cell-based, CellTiter-Glo, 0.2 to 20 µM (AID 1117336;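 active = compounds lowering colon cancer cell viability after pretreatment blocking the GSK3B kinase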); conditions: HCT116 viability after GSK3B inhibitor, at 20 µM, stronger effect = higher value
[8] = inhibition of endothelial tube formation, primary screen, imaging, VEGF stimulated, CD31 staining, tube area, NPC library (AID 1117340;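 active = compound that reduces growth-factor-driven endothelial tube area in a mixed cell culture, no cutoff stated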); conditions: VEGF-stimulated ADSC/ECFC co-culture, at 10 µM, stronger effect = higher value
[9] = GLP1 release stimulators, primary, NCI-H716, NPC library (AID 1117341;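 active = compound raises GLP1 secretion from the human gut endocrine cells, with no numeric limit stated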); conditions: NCI-H716 cells, at 10 µM, stronger effect = higher value
[10] = HCT116 colon cancer cell growth inhibition, primary screen, CellTiter-Glo luminescence, NPC library (AID 1117342;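 active = compounds that lower survival of HCT116 colon cancer cells in the luminescence readout, no numeric limit stated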); conditions: at 20 µM (top of the series)
[11] = reduced SW480 viability measured with CellTiter-Glo, NPC library, primary (AID 1117343;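 active = compounds that lower viability of the colon cancer cells in the luminescence readout, with no numeric limit stated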); conditions: CellTiter-Glo luminescence; at 20 µM (top of the series)
[12] = NPC library primary testing for decreased DLD-1 cell viability via CellTiter-Glo (AID 1117346;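 active = compounds that lower survival of DLD-1 colon cancer cells in the luminescence readout, no cutoff given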); conditions: DLD-1 viability, CellTiter-Glo luminescence; at 20 µM (top of the series)
[13] = target: 6-phosphogluconate dehydrogenase, decarboxylating (Homo sapiens) (UniProt P52209); assay: inhibition of human phosphogluconate dehydrogenase – biochemical, recombinant enzyme, NADPH absorbance, primary screen (AID 1159550;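 active = at least 20% inhibition of 6-phosphogluconate dehydrogenase activity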); conditions: recombinant 6PGD, NADPH absorbance 341 nm; at 10 µM; stronger effect = higher value
[14] = EMT-state selective cytotoxicity in co-culture – imaging, PC-3E GFP, TEM4-18 mCherry, primary screen (AID 1345086;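 active = compounds killing one labelled cell type while sparing the other, by normalised counts and ratio limits, not self-fluorescent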;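 as to all read-outs here: cells exposed to compound for 72 h before imaging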;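 as to red/green cell ratio (normalised): normalised mesenchymal count divided by normalised epithelial count so high means epithelial killing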); conditions: PC-3E GFP / TEM4-18 mCherry co-culture, imaging cell counts, at 1 µM; for red/green cell ratio (normalised): actives lie on both sides
[15] = test system: Aerobactin synthetase IucA (Klebsiella pneumoniae hvKP1); assay: IucA enzyme inhibition, primary screen, biochemical, Spectrum library (AID 1346200; call rule not given here;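 also: 100% = wells without compound and 0% = wells lacking enzyme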); conditions: malachite green pyrophosphate, A620, at 8 µM, stronger effect = lower value
[16] = viability loss with induced miR-34 in A549 – imaging, A549 dox-inducible miR-34, nuclei and caspase counts, primary screen (AID 1347080;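 active = compounds whose cell count with miR-34 switched on is under 0.7 times the count with it off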); conditions: A549 miR-34 inducible, Hoechst nuclei count, 48 h
[17] = MELAS cybrid and Rieske KO viability enhancers – cell-based, MELAS cybrids, Rieske KO mouse fibroblasts, CellTiter-Glo, primary screen (AID 1508586;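 active = mean z-score across replicates of 1.96 or higher in either the MELAS or the Rieske mutant cell line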;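 also: z relative to plate mean and SD of compound and empty wells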); conditions: low glucose
[18] = target: NAD(+) hydrolase SARM1 (Homo sapiens) (UniProt Q6SZW1); assay: blocking NAD cleavage by SARM1 SAM-TIR – cell lysate, NAD-Glo luminescence (AID 1508614;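 active = compound whose remaining NAD level is above about 45 nM, limit read from the data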;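 also: higher remaining NAD means stronger inhibition of SARM1 NADase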); conditions: SAM-TIR HEK293T lysate NADase, at 1 µM, stronger effect = higher value
[19] = target: Mitogen-activated protein kinase 7 (Homo sapiens) (UniProt Q13164); assay: Gal4-ERK5 driven luciferase induction – cell-based, HTS, primary screen (AID 1508626;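 active = luciferase signal above three times the same-plate solvent-only control wells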;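 also: luciferase driven by Gal4-ERK5 fusion binding five Gal4 sites before minimal TATA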); conditions: HeLa Gal4-ERK5 transactivation, 18 h, at 5 µM, stronger effect = higher value
[20] = measured here: epithelial PC-3E GFP cell survival
[21] = measured here: mesenchymal TEM4-18 mCherry cell survival

Sequence of 6-phosphogluconate dehydrogenase, decarboxylating (Homo sapiens) (P52209 whole entry, looked up): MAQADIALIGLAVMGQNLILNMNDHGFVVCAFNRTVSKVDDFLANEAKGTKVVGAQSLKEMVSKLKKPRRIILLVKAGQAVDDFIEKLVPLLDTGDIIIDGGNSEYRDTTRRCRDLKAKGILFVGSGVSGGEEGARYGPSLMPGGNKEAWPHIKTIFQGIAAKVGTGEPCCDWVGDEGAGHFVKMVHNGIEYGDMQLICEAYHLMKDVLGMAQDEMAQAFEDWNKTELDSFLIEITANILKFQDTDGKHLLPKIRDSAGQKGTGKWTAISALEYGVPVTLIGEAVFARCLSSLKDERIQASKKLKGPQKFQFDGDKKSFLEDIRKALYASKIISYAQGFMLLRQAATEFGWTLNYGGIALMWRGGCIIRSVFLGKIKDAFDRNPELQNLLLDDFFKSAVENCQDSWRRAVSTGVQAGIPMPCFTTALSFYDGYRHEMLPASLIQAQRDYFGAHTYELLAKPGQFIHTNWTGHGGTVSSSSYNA
Sequence of Mitogen-activated protein kinase 7 (Homo sapiens) (Q13164 whole entry, looked up, the tested form may be a part): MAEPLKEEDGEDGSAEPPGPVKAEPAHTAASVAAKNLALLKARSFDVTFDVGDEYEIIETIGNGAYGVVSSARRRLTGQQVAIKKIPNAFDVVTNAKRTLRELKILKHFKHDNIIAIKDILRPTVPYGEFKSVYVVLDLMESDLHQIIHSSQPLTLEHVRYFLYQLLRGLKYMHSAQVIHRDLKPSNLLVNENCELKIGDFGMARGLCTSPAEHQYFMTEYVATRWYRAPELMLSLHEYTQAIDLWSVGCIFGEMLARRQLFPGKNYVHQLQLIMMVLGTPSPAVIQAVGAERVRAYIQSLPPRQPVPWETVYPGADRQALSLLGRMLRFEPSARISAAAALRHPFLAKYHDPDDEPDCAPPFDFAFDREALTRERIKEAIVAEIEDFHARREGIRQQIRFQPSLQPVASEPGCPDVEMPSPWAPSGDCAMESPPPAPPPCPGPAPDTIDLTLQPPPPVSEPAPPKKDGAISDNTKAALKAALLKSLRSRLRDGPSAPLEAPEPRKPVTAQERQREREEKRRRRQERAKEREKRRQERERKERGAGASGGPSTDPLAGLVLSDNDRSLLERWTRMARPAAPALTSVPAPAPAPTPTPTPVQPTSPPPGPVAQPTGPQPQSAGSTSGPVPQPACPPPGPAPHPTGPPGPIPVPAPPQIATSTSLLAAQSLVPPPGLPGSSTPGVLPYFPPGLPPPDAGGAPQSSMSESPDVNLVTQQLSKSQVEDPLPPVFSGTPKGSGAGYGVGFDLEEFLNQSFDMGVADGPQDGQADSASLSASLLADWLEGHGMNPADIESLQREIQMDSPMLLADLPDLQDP
Sequence of NAD(+) hydrolase SARM1 (Homo sapiens) (Q6SZW1 whole entry, looked up, the tested form may be a part): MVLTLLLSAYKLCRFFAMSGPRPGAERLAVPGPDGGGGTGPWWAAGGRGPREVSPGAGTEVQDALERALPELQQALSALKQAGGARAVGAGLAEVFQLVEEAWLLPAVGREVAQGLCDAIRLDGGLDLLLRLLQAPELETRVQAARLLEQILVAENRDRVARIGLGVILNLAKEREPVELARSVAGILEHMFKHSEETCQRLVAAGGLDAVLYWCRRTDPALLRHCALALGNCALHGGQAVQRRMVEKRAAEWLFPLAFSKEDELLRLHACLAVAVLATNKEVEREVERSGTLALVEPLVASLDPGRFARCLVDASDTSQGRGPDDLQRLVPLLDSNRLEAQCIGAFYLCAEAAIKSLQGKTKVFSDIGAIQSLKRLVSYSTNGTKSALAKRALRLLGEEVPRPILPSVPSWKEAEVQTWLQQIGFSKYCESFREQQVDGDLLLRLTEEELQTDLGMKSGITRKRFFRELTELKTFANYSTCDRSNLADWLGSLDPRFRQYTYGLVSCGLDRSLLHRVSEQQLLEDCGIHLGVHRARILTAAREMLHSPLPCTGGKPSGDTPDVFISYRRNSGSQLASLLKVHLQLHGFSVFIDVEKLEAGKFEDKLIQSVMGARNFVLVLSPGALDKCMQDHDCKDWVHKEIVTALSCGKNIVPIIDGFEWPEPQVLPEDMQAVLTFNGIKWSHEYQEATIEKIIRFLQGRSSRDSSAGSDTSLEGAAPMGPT

Q: Which score [1] does the source give for `O=c1oc2ccccc2c(O)c1Cc1c(O)c2ccccc2oc1=O` here?
A: 0.69

Q: And the cytochrome c release ratio [2]?
A: 0.7

Q: And the inhibition of aggregation [3]?
A: 42.1%

Q: And the parasite load remaining [4]?
A: 87.2% (inactive) and 95.3% (inactive) and 51.7% (inactive)

Q: And the viability [4]?
A: 97.7% and 68.2% and 89.1%

Q: And the nuclear beta-catenin stimulation ([5]; at 10 µM)?
A: -0.1% (inactive)

Q: And the nuclear beta-catenin stimulation ([5]; stimulation, at 2 µM)?
A: -2.5%

Q: And the insulin secretion stimulation [6]?
A: -1% (inactive)

Q: And the viability decrease [7]?
A: 97.6% (active)

Q: What about the tube area decrease [8] of the same compound?
A: 26% (inactive)

Q: What about the GLP1 secretion stimulation [9] of the same compound?
A: -3.4% (inactive)

Q: What about the inhibition of viability [10] of the same compound?
A: 90.5% (active)

Q: What about the viability decrease (inhibition) [11] of the same compound?
A: 107% (active)

Q: And the viability decrease (inhibition) [12]?
A: 92.1% (active)

Q: What about the inhibition [13] of the same compound?
A: -29.3% (inactive)

Q: What about the red/green cell ratio (normalised) [14] of the same compound?
A: 0.99 (inactive)

Q: And the normalised cell number [14, 20]?
A: 1.34

Q: What about the normalised cell number [14, 21] of the same compound?
A: 1.32

Q: And the activity remaining [15]?
A: 120% (inactive)

Q: What about the fold change ([16]; stronger effect = lower value) of the same compound?
A: 0.822 (inactive) and 0.882 (inactive) and 0.865 (inactive)

Q: What about the fold change ([16]; measured here: relative caspase fold change +Dox/-Dox) of the same compound?
A: 1.17 and 1.33 and 1.22

Q: What about the cell count ([16]; measured here: total cells with miR-34 induction, stronger effect = lower value) of the same compound?
A: 8510 and 8000 and 10400

Q: And the cell count ([16]; measured here: total cells without miR-34 induction)?
A: 10300 and 9060 and 12000

Q: And the z-score ([17]; MELAS cybrid survival, CellTiter-Glo 48 h, stronger effect = higher value)?
A: -0.183 (inactive) and 0.389 (inactive)

Q: What about the z-score ([17]; Rieske KO mouse fibroblast survival, CellTiter-Glo 72 h) of the same compound?
A: -0.295 and 0.839

Q: What about the remaining NAD [18] of the same compound?
A: 10 nM (inactive)

Q: What about the luciferase signal [19] of the same compound?
A: 28 AU (inactive)

Q: For `O=C1c2ccccc2C(=O)c2ccccc21`, which parasite load remaining [4] is on record?
A: 115% (inactive)

Q: What about the viability [4] of the same compound?
A: 67.1%

Q: And the nuclear beta-catenin stimulation ([5]; at 10 µM)?
A: 1.3% (inactive)

Q: And the nuclear beta-catenin stimulation ([5]; stimulation, at 2 µM)?
A: 0.4%

Q: And the insulin secretion stimulation [6]?
A: -1.4% (inactive)

Q: And the viability decrease [7]?
A: 2.3% (inactive)

Q: What about the tube area decrease [8] of the same compound?
A: 6.7% (inactive)

Q: And the GLP1 secretion stimulation [9]?
A: 1.9% (inactive)

Q: And the inhibition of viability [10]?
A: -45% (inactive)

Q: And the viability decrease (inhibition) [11]?
A: 31.6% (inactive)

Q: What about the viability decrease (inhibition) [12] of the same compound?
A: 4.05% (inactive)

Q: And the inhibition [13]?
A: -2.54% (inactive)

Q: And the red/green cell ratio (normalised) [14]?
A: 0.79 (inactive)

Q: And the normalised cell number [14, 20]?
A: 1.17

Q: And the normalised cell number [14, 21]?
A: 0.92

Q: And the activity remaining [15]?
A: 119% (inactive)

Q: What about the luciferase signal [19] of the same compound?
A: 100 AU (inactive)
